# Source: PubChem BioAssay AID1035475 (Broad Institute, 2014)
# Results with a measured potency or affinity are listed apart. Results filed as inconclusive are left out. The source made the active and inactive calls.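 How the source made its calls: active means fluorescent signal drops by 40% or more, counted as a hit; inconclusive means no clear call, values can overlap the other calls; inactive means the rest, including any activity in the opposite direction.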
# Test: inhibitors of fibronectin matrix deposition, dose response, AH1F cells, Alexa488-FN fluorescence, cherry-picks (AID 1035475);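 further: AH1F fibroblasts incorporating labeled fibronectin into their extracellular matrix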
row,Compound,outcome
1,Cc1ccc(S(=O)(=O)N2CC3(C)CN(S(=O)(=O)c4ccc(C)cc4)CC(C)(C2)C3=O)cc1,inactive
2,COC(=O)C[C@@H]1CC[C@H]2[C@H](COc3ccc(NC(=O)Cc4cccs4)cc3C(=O)N2C)O1,inactive
3,COc1ccc(CN(C2CCCC2)S(=O)(=O)c2ccc(-n3cnnn3)cc2)cc1OC,inactive
4,CO[C@H]1CN(C)C(=O)c2ccc(NC(=O)c3ccc(-c4ccccc4)cc3)cc2OC[C@H](C)NC[C@@H]1C,inactive
5,C[C@H]1CN([C@@H](C)CO)C(=O)c2cc(-c3ccccc3)cnc2O[C@H]1CN(C)C(=O)c1cccc(F)c1,inactive
6,Fc1cnc(N2CCN(c3ccccc3)CC2)nc1N1CCN(c2ccccc2)CC1,inactive
7,C[C@@H]1CN([C@@H](C)CO)C(=O)c2cc(-c3ccccc3)cnc2O[C@@H]1CN(C)C(=O)c1cccc(F)c1,inactive
8,COc1cccc(CN2CCN(C(=O)c3ccc(-c4ccccc4)cc3)CC2)c1OC,inactive
9,Cc1cccc(NC(=O)Nc2ccc(S(=O)(=O)Nc3onc(C)c3C)cc2)c1,inactive
10,Cc1ccc(S(=O)(=O)N2CC[C@@H]3[C@H](CO)Nc4ccc(-c5cccc(C(=O)N(C)C)c5)cc4[C@@H]32)cc1,inactive
11,CN(C)C(=O)c1ccc(-c2ccc3c(c2)[C@@H]2[C@@H](CCN2C(=O)c2ccc(F)cc2)[C@H](CO)N3C)cc1,inactive
12,Cc1ccc(CS(=O)Cc2ccc(C(=O)NC3CCCC(C)C3C)o2)cc1 (stereo not given),inactive
13,Cc1ccc(N(CC(=O)NCc2ccco2)S(=O)(=O)c2ccccc2)cc1,inactive
14,COc1ncccc1C(=O)NC1CCCc2c1cnn2-c1ccc(C)c(C)c1 (stereo not given),inactive
15,C[C@H](CO)N1C[C@H](C)[C@H](CN(C)C(=O)Nc2cccc3ccccc23)Oc2c(NC(=O)Nc3ccc(C(F)(F)F)cc3)cccc2C1=O,inactive
16,CCCCOc1ccc(C(C)NC(=O)C2CCCN(S(=O)(=O)CCC)C2)cc1 (stereo not given),inactive
17,CO[C@H]1CN(C)C(=O)c2cc(NC(=O)Nc3cc(Cl)cc(Cl)c3)ccc2OC[C@@H](C)NC[C@@H]1C,inactive
18,COCC(=O)Nc1ccc2c(c1)C(=O)N(C)[C@H]1CC[C@@H](CC(=O)NCc3ccccc3Cl)O[C@@H]1CO2,inactive

row,Compound,outcome
1,COc1ccccc1CC(=O)OC(C)C(=O)Nc1ccc(S(=O)(=O)N2CCCCC2)cc1 (stereo not given),inactive
2,C[C@H]1CN([C@@H](C)CO)C(=O)c2cc(NC(=O)CCCN(C)C)ccc2O[C@H]1CN(C)Cc1ccc(-c2ccccc2)cc1,inactive
3,C[C@H](CO)N1C[C@H](C)[C@H](CN(C)C(=O)c2cccc(F)c2)Oc2ncc(-c3ccccc3)cc2C1=O,inactive
4,CO[C@H]1CN(C)C(=O)c2cc(NC(=O)Nc3ccc(C(F)(F)F)cc3)ccc2OC[C@H](C)NC[C@H]1C,inactive
5,CO[C@H]1CN(C)C(=O)c2cc(NC(=O)Nc3cc(Cl)cc(Cl)c3)ccc2OC[C@@H](C)NC[C@H]1C,inactive
6,C[C@@H]1CN([C@H](C)CO)C(=O)c2cc(NC(=O)C3CCCCC3)ccc2O[C@@H]1CN(C)Cc1ccc(-c2ccccc2)cc1,inactive
7,CCOC(=O)C1=C(C)Nc2nc3ccccc3n2C1c1ccncc1 (stereo not given),inactive
8,c1ccc2[nH]c(SCc3cn4cccnc4n3)nc2c1,inactive
9,O=C(Nc1ccccc1F)N1C[C@@H]2[C@H](c3ccccc31)[C@@H](CO)N2C(=O)C1CC1,inactive
10,COc1ccc(C)cc1N(CC(=O)Nc1cccc(N(C)S(C)(=O)=O)c1)S(C)(=O)=O,inactive
11,O=C(CSc1nc2ncc(Cl)cc2[nH]1)c1c[nH]c2ccccc12,inactive
12,C[C@H](CO)N1C[C@H](C)[C@@H](CN(C)C(=O)Nc2cccc3ccccc23)Oc2c(NC(=O)Nc3ccc(C(F)(F)F)cc3)cccc2C1=O,inactive
13,O=C(CCNS(=O)(=O)c1cccc2nonc12)NC1CCCc2ccccc21 (stereo not given),inactive
14,CN1c2ccc(-c3ccccc3)cc2[C@H]2[C@H](CCN2C(=O)CN2CCOCC2)[C@H]1CO,inactive
15,Cn1cnc(S(=O)(=O)N2CCN(c3ccccc3)CC2)c1,inactive
16,CN(C)C(=O)c1ccc(-c2ccc3c(c2)[C@H]2[C@H](CCN2C(=O)c2ccc(F)cc2)[C@H](CO)N3C)cc1,inactive
17,C[C@H]1CN([C@@H](C)CO)C(=O)c2cc(-c3ccccc3)cnc2O[C@@H]1CN(C)C(=O)c1cccc(F)c1,inactive
